# Measurements from PubChem BioAssay AID1490 (National Center for Advancing Translational Sciences (NCATS), 2009).
# Values joined by “and” are separate entries in the source; they are usually repeats but may differ in a detail not shown here. Identical values can stand only once. The campaign covered roughly 310,000 compounds. About 11,000 (3.5%) were called active. Inconclusive results (about 4%) are left out. Many of the other results were omitted from the sample, so actives are more common in it than they were. Unmarked numbers belong to inactive results. The call rests on the fitted dose curve; in most records, active means well fitted inhibition curve with a large enough effect; inconclusive means small, poorly fitted or top-dose-only effect, or another doubt; inactive means no such curve, though single readings can be large or run the other way.
# Target: 4'-phosphopantetheinyl transferase ffp (Bacillus subtilis) (UniProt Q9F4F7)
# Assay: qHTS Assay for Inhibitors of Bacillus subtilis Sfp phosphopantetheinyl transferase (PPTase);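 further: the enzyme is Sfp with the accession as filed and its product quenches rhodamine fluorescence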;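 on largest response in the series, negative = inhibition: 0% = enzyme reaction without inhibitor and -100% = no enzyme wells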
# Conditions: Biochemical Sfp PPTase activity
# Summary of the method: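 Reaction rates are the 30-min fluorescence difference (ex 525, em 598 nm) in wells containing 15 nM Sfp, 5 uM rhodamine-CoA and 12.5 uM BHQ-2-YbbR at pH 7.6 with 10 mM MgCl2.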
# Potency means the concentration at half of the fitted maximal effect.
Structure (SMILES),"largest response in the series, negative = inhibition",Potency
COc1cc(-n2c(=S)[nH]c3ccc(C)cc3c2=O)c(Cl)cc1Cl,4.46%,
O=C1NC(=O)N(c2ccccc2)C(=O)/C1=C/c1ccc([N+](=O)[O-])s1,,35.5 µM (active)
C[N+]12CN3CN(CN(C3)C1)C2,12.8%,
O=C1NC(=O)N(Cc2ccco2)C(=O)/C1=C\c1ccc(-c2ccc(F)cc2)o1,,31.6 µM (active)
O=C(O)CCn1cc(C=C2C(=O)NC(=S)NC2=O)c(-c2cccc(Br)c2)n1,,25.1 µM (active)
CNC(C)[C@@H](O)c1ccccc1 (stereo partly specified),20.7%,
O=C1NC(=O)C(C/C=C/c2ccccc2)C(=O)N1,,70.8 µM (active)
Nc1ccc(-c2ccc(N)c(N)c2)cc1N,-2.55%,
O=C(OCC1O[C@@H](OC(=O)c2cc(O)c(O)c(O)c2)[C@@H](OC(=O)c2cc(O)c(O)c(O)c2)[C@@H](OC(=O)c2cc(O)c(O)c(O)c2)[C@@H]1OC(=O)c1cc(O)c(O)c(O)c1)c1cc(O)c(O)c(O)c1 (stereo partly specified),,25.1 µM (active)
Cc1c(C(=O)O)cccc1-n1c(C)cc(/C=C2\C(=O)NC(=O)N(c3ccc4c(c3)OCO4)C2=O)c1C,-16.8%,
CC[N+]1(CCOC(=O)C(O)(c2ccccc2)c2ccccc2)CCCCC1,12%,
O=Cc1cn(Cc2ccc(F)cc2Cl)c2ccccc12,0.0934%,
CCN1C[C@]2(COC)C(O)C[C@H](OC)[C@@]34C5C[C@]6(O)C(OC)C(O)[C@](OC(C)=O)(C5C6OC(=O)c5ccccc5)C(C(OC)C23)C14 (stereo partly specified),5.25%,
COc1ccccc1NC(=O)N1C[C@@H]2C[C@@H](C1)c1cccc(=O)n1C2,13.6%,
Cc1ccnc(-n2c(C)cc(/C=C3\C(=O)NC(=S)N(C)C3=O)c2C)c1,,25.1 µM (active)
Cc1cccc(N2C(=O)NC(=O)/C(=C\c3cnn(-c4ccccc4)c3)C2=O)c1,,39.8 µM (active)
Cc1ccc(S(=O)(=O)N(C)c2ccc(C(=O)NCC3(N(C)C)CCCCC3)cc2)cc1,13.3%,
COc1ccccc1N=Nc1c(O)[nH]c(=S)[nH]c1=O,-20.4%,
COc1ccccc1-c1[se]c2ccccc2c1I,-3.36%,
CC(C)Oc1cccc(C(=O)C2CCCN(C3CCOCC3)C2)c1 (stereo unspecified),17.1%,
CN=C(NC#N)NCCSCc1nc[nH]c1C,5.33% and -12.8% and 5.86%,
CN(C)P(=S)(Nc1ccccc1)C(Cl)(Cl)Cl (stereo unspecified),10.7%,
CCOC(=O)c1c(N)n(Cc2ccccc2)c2nc3ccccc3nc12,13.5%,

Structure (SMILES),"largest response in the series, negative = inhibition",Potency
CN1CCCC(=C(c2cccs2)c2cccs2)C1,3.76%,
CN(C)C(=O)Oc1cc(OC(=O)N(C)C)cc(C(O)CNC(C)(C)C)c1 (stereo unspecified),2.1%,
COc1ccc2[nH]cc(CCNCc3ccc(Br)cc3)c2c1,-23.1%,
COc1ccc(CNCCc2ccc3c(c2)OCO3)c(OC)c1OC,-17.5%,
Cc1nc2ccccn2c1P(=S)(N1CCCCC1)N1CCCCC1,,56.2 µM (active)
COc1cc2c(cc1OC)[C@@H]1C(=O)c3ccc(O)c(CC=C(C)C)c3OC1CO2 (stereo partly specified),0.512%,
O=C1NC(=O)N(Cc2ccco2)C(=O)/C1=C\c1cccn1CCOc1ccccc1,,20 µM (active)
N#Cc1cc(Br)c(O)c(Br)c1,9.61%,
CCCN(C/C=C/I)C1CCc2ccc(O)cc2C1 (stereo unspecified),-26.2%,
C=CCSSCC=C,-26.6%,
C[C@]12CC[C@H](O)C[C@@H]1CC[C@H]1[C@H]2CC[C@]2(C)C(=O)CC[C@@H]12,-1.51% and 34.7% and 1.49%,
CC[N+]1(C)CCCC(OC(=O)C(O)(c2ccccc2)c2ccccc2)C1 (stereo unspecified),15.8% and 11.5%,
C=CCN1CCC2(C)c3cc(O)ccc3CC1[C@@H]2C (stereo partly specified),3.98%,
Cc1cc(C=C2C(=O)NC(=O)NC2=O)c(C)n1-c1ccncc1,,56.2 µM (active)
CC(Cc1cccs1)NCc1ccc(Cl)cc1 (stereo unspecified),26%,
COC(=O)N1C(c2ccccc2)C1c1ccccc1 (stereo unspecified),17.3%,
CN(C)[C@@H]1C(=O)C(C(N)=O)=C(O)[C@@]2(O)C(=O)C3=C(O)c4c(O)cccc4[C@@](C)(O)C3CC12 (stereo partly specified),-6.86%,
CCOP(=O)(OCC)C(O)c1ccc(OC)cc1OC (stereo unspecified),9.04%,
CN(C)C(=O)Oc1cc(=O)n2c3c(cccc13)CCC2,10.3%,
C=CCN1CCC23c4c5ccc(O)c4O[C@H]2C(=O)CC[C@@]3(O)C1C5 (stereo partly specified),7.15%,
c1ccc(N2CC[C@@]3(CCCNC3)C2)nc1,-23.5%,
OC(Cn1c2ccccc2c2ccccc21)C[n+]1ccccc1 (stereo unspecified),4.01%,
CCCCCCCCc1[se]c2ccccc2c1Br,14.5%,
